Results reported in PubChem BioAssay (Tox21).
Unmarked numbers belong to inactive results. Records with an inconclusive call do not appear. Calls of active or inactive are those of the source. Calls come from the whole dose curve; as a rule, active = well fitted curve in the direction sought with a large enough effect in the repeat runs; inconclusive = weak or mixed curves; inactive = no such curve, though single readings can be large; an effect the other way counts as inactive or inconclusive.
% is set by controls: 0 for no effect and ±100 for the full control effect.

Assay: Caspase-3/7 induction in HepG2 cells by small molecules, qHTS assay (AID 1346978); note: nearly all actives have a fitted effect of over 15% in size
Details: HepG2 caspase-3/7 activation, Caspase-Glo luminescence, 17 h; series mostly up to 92.4 µM; caspase activation: at the top concentration
Procedure, shortened: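 Wild-type HepG2 cells (2,000/well) were settled 5 h at 37 C, 5% CO2, then exposed to compounds in DMSO for 17 h. Caspase-3/7 activity was read by luminescence 30 min after adding Caspase-Glo 3/7 reagent at room temperature.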
For `CCOC(=O)C(Cl)Cc1cc(-n2nc(C)n(C(F)F)c2=O)c(F)cc1Cl` (stereo unspecified), the “caspase activation” value was -1.02%. For `C[C@H](CN1CCOCC1)C(C(=O)N1CCCC1)(c1ccccc1)c1ccccc1`, the “caspase activation” value was 1.79%. For `O=C(Cl)C(Cl)Cl`, the “caspase activation” value was -0.533%. With `Cc1ccc(S(=O)(=O)N[C@@H](CCCCN)C(=O)CCl)cc1` the “caspase activation” value was -1.1% [at 42.5 µM]. With `NC(=O)OCCCc1ccccc1` the “caspase activation” value was 0.579% [at 42.5 µM]. For `Cn1c(N)nc2c3cccnc3ccc21`, the “caspase activation” value was 1.16%. In the case of `C[C@@H](N)[C@@H](O)c1ccccc1`, the “caspase activation” value is reported as -0.218% [at 42.5 µM]. In the case of `CCC(CC)(CNC(=O)CCCO)c1cccc(OC)c1`, the “caspase activation” value is reported as 3.96% [at 42.5 µM]. For `CCOC(=O)c1ncn2c1CN(C)C(=O)c1c(I)cccc1-2`, the “caspase activation” value was 0.161% [at 42.5 µM]. With `COc1cccc([C@@]2(O)CCCC[C@@H]2CN(C)C)c1` the “caspase activation” value was -0.808% [at 42.5 µM]. In the case of `CCC(C(N)=O)N1CCCC1=O` (stereo unspecified), the “caspase activation” value is reported as -0.0619% [at 42.5 µM]. With `CC(=NC#N)N(C)Cc1ccc(Cl)nc1` the “caspase activation” value was 0.881%. In the case of `COc1cc(CC(C)N)cc(OC)c1OC` (stereo unspecified), the “caspase activation” value is reported as -1.52%. For `ClC1=C(Cl)C2(Cl)C(CBr)CC1(Cl)C2(Cl)Cl` (stereo unspecified), the outcome was “inactive”. With `CCCOC(=O)Cc1ccc(OCC(=O)N(CC)CC)c(OC)c1` the “caspase activation” value was -0.68% [at 42.5 µM]. With `Cl/C=C/CCl` the “caspase activation” value was 0.514%. With `OCC(Cl)CCl` (stereo unspecified) the “caspase activation” value was 0.329%. In the case of `C[C@H](N)C(=O)c1ccccc1`, the “caspase activation” value is reported as -0.448%. In the case of `CCOP(=S)(OCC)Oc1ccc(Cl)cc1Cl`, the “caspase activation” value is reported as 0.533%. In the case of `CCC(C)C(C)(COC(N)=O)COC(N)=O` (stereo unspecified), the “caspase activation” value is reported as 0.332% [at 42.5 µM]. In the case of `COC[C@@H](NC(C)=O)C(=O)NCc1ccccc1`, the “caspase activation” value is reported as 1.59% [at 42.5 µM]. For `BrCc1ccc(Br)cc1`, the “caspase activation” value was -2.38%. For `CCCCCCCCSC(=O)Oc1cc(Cl)nnc1-c1ccccc1`, the “caspase activation” value was 0.432%. With `CN1C(=O)COc2c(C(=O)NC3CN4CCC3CC4)cc(Cl)cc21` (stereo unspecified) the “caspase activation” value was 2.07% [at 42.5 µM]. With `COC1=CC(=O)O[C@@H](/C=C/c2ccccc2)C1` the “caspase activation” value was -11.6%. In the case of `C=CCC1(C(C)CC)C(=O)NC(=O)NC1=O` (stereo unspecified), the “caspase activation” value is reported as -1.87% [at 42.5 µM]. For `O=C(Cl)c1ccccc1`, the “caspase activation” value was -0.062%. In the case of `CNC(=O)Oc1cc(C)c(N(C)C)c(C)c1`, the “caspase activation” value is reported as 0.947%. For `N[C@@H](Cc1ccc(Oc2cc(I)c(O)c(I)c2)c(I)c1)C(=O)O`, the “caspase activation” value was 0.888% [at 42.5 µM]. In the case of `C=C(Cl)CSC(=S)N(CC)CC`, the “caspase activation” value is reported as 0.461%. For `C=C1CC[C@@]2(O)[C@H]3Cc4ccc(O)c5c4[C@@]2(CCN3CC2CC2)[C@H]1O5`, the “caspase activation” value was -0.718% [at 42.5 µM]. In the case of `NC1(c2ccccc2)CCCCC1`, the “caspase activation” value is reported as -0.551%. With `Cn1c(CCCC(=O)O)nc2cc(N(CCCl)CCCl)ccc21` the “caspase activation” value was 0.997% [at 42.5 µM]. In the case of `CS(=O)(=O)Cl`, the “caspase activation” value is reported as 1.93%. With `Nc1c(Cl)c(F)nc(OCC(=O)O)c1Cl` the “caspase activation” value was -0.606%.

Assay: Caspase-3/7 induction in CHO-K1 cells by small molecules, qHTS cell viability counter screen (AID 1346979); note: nearly all actives have a fitted effect of over 35% in size; note: potency is the fitted concentration of half-maximal effect
Details: CellTiter-Fluor fluorescence, 17 h; series mostly up to 92.4 µM; activity change, negative = cytotoxicity: at the top concentration
Procedure, shortened: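 CellTiter-Fluor viability check, qHTS format: wild-type CHO-K1, 16hr compound treatment, 1hr reagent incubation, fluorescence read.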
In the case of `CCOC(=O)C(Cl)Cc1cc(-n2nc(C)n(C(F)F)c2=O)c(F)cc1Cl` (stereo unspecified), the “activity change, negative = cytotoxicity” value is reported as -6.91%. For `C[C@H](CN1CCOCC1)C(C(=O)N1CCCC1)(c1ccccc1)c1ccccc1`, the “activity change, negative = cytotoxicity” value was -14.1%. In the case of `O=C(Cl)C(Cl)Cl`, the “activity change, negative = cytotoxicity” value is reported as 0.743%. For `NC(=O)OCCCc1ccccc1`, the “activity change, negative = cytotoxicity” value was 8.5% [at 42.5 µM]. With `Cn1c(N)nc2c3cccnc3ccc21` the Potency was 51.8 µM (active). For `C[C@@H](N)[C@@H](O)c1ccccc1`, the “activity change, negative = cytotoxicity” value was 11.4% [at 42.5 µM]. With `CCC(CC)(CNC(=O)CCCO)c1cccc(OC)c1` the “activity change, negative = cytotoxicity” value was 6.64% [at 42.5 µM]. In the case of `CCOC(=O)c1ncn2c1CN(C)C(=O)c1c(I)cccc1-2`, the “activity change, negative = cytotoxicity” value is reported as -0.0163% [at 42.5 µM]. With `COc1cccc([C@@]2(O)CCCC[C@@H]2CN(C)C)c1` the “activity change, negative = cytotoxicity” value was -0.0447% [at 42.5 µM]. With `CCC(C(N)=O)N1CCCC1=O` (stereo unspecified) the “activity change, negative = cytotoxicity” value was 4.4% [at 42.5 µM]. For `CC(=NC#N)N(C)Cc1ccc(Cl)nc1`, the “activity change, negative = cytotoxicity” value was 8.6%. For `COc1cc(CC(C)N)cc(OC)c1OC` (stereo unspecified), the “activity change, negative = cytotoxicity” value was -0.312%. In the case of `ClC1=C(Cl)C2(Cl)C(CBr)CC1(Cl)C2(Cl)Cl` (stereo unspecified), the “activity change, negative = cytotoxicity” value is reported as 5.57% [at 42.5 µM]. In the case of `CCCOC(=O)Cc1ccc(OCC(=O)N(CC)CC)c(OC)c1`, the “activity change, negative = cytotoxicity” value is reported as 2.71% [at 42.5 µM]. In the case of `OCC(Cl)CCl` (stereo unspecified), the “activity change, negative = cytotoxicity” value is reported as 2.98%. In the case of `C[C@H](N)C(=O)c1ccccc1`, the “activity change, negative = cytotoxicity” value is reported as -0.198%. With `CCOP(=S)(OCC)Oc1ccc(Cl)cc1Cl` the “activity change, negative = cytotoxicity” value was -2.29%. With `CCC(C)C(C)(COC(N)=O)COC(N)=O` (stereo unspecified) the “activity change, negative = cytotoxicity” value was 4.83% [at 42.5 µM]. In the case of `COC[C@@H](NC(C)=O)C(=O)NCc1ccccc1`, the “activity change, negative = cytotoxicity” value is reported as 3.25% [at 42.5 µM]. In the case of `BrCc1ccc(Br)cc1`, the “activity change, negative = cytotoxicity” value is reported as -0.322%. In the case of `CN1C(=O)COc2c(C(=O)NC3CN4CCC3CC4)cc(Cl)cc21` (stereo unspecified), the “activity change, negative = cytotoxicity” value is reported as 6.57% [at 42.5 µM]. With `C=CCC1(C(C)CC)C(=O)NC(=O)NC1=O` (stereo unspecified) the “activity change, negative = cytotoxicity” value was -1.92% [at 42.5 µM]. For `O=C(Cl)c1ccccc1`, the “activity change, negative = cytotoxicity” value was 6.15%. For `N[C@@H](Cc1ccc(Oc2cc(I)c(O)c(I)c2)c(I)c1)C(=O)O`, the “activity change, negative = cytotoxicity” value was -1.15% [at 42.5 µM]. For `C=C(Cl)CSC(=S)N(CC)CC`, the “activity change, negative = cytotoxicity” value was 5.94%. With `C=C1CC[C@@]2(O)[C@H]3Cc4ccc(O)c5c4[C@@]2(CCN3CC2CC2)[C@H]1O5` the “activity change, negative = cytotoxicity” value was 2.03% [at 42.5 µM]. For `NC1(c2ccccc2)CCCCC1`, the “activity change, negative = cytotoxicity” value was -12.3%. With `CS(=O)(=O)Cl` the “activity change, negative = cytotoxicity” value was 6.76%. In the case of `Nc1c(Cl)c(F)nc(OCC(=O)O)c1Cl`, the “activity change, negative = cytotoxicity” value is reported as 12.9%.

Assay: Caspase-3/7 induction in CHO-K1 cells by small molecules, qHTS assay (AID 1346980); note: nearly all actives have a fitted effect of over 15% in size
Details: CHO-K1 caspase-3/7 induction, Caspase-Glo luminescence, 17 h; series mostly up to 92.4 µM; caspase-3/7 activation: at the top concentration
Procedure, shortened: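 Wild-type cells were seeded at 1,500 per well and settled 5 hr at 37 C, 5% CO2, then exposed to DMSO-dissolved compounds for 17 hr. Caspase-Glo 3/7 reagent was added, and luminescence was read after 30min at room temperature.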
With `CCOC(=O)C(Cl)Cc1cc(-n2nc(C)n(C(F)F)c2=O)c(F)cc1Cl` (stereo unspecified) the “caspase-3/7 activation” value was -0.0339%. With `C[C@H](CN1CCOCC1)C(C(=O)N1CCCC1)(c1ccccc1)c1ccccc1` the “caspase-3/7 activation” value was -1.07%. In the case of `Cc1ccc(S(=O)(=O)N[C@@H](CCCCN)C(=O)CCl)cc1`, the “caspase-3/7 activation” value is reported as -2.2% [at 42.5 µM]. For `Cn1c(N)nc2c3cccnc3ccc21`, the “caspase-3/7 activation” value was -0.629%. With `C[C@@H](N)[C@@H](O)c1ccccc1` the “caspase-3/7 activation” value was -0.0941% [at 42.5 µM]. For `CCC(CC)(CNC(=O)CCCO)c1cccc(OC)c1`, the “caspase-3/7 activation” value was -0.404% [at 42.5 µM]. In the case of `CCOC(=O)c1ncn2c1CN(C)C(=O)c1c(I)cccc1-2`, the “caspase-3/7 activation” value is reported as -0.883% [at 42.5 µM]. For `COc1cccc([C@@]2(O)CCCC[C@@H]2CN(C)C)c1`, the “caspase-3/7 activation” value was -0.0407% [at 42.5 µM]. With `CCC(C(N)=O)N1CCCC1=O` (stereo unspecified) the “caspase-3/7 activation” value was 0.109% [at 42.5 µM]. In the case of `CC(=NC#N)N(C)Cc1ccc(Cl)nc1`, the “caspase-3/7 activation” value is reported as 1.53%. For `COc1cc(CC(C)N)cc(OC)c1OC` (stereo unspecified), the “caspase-3/7 activation” value was -0.234%. In the case of `ClC1=C(Cl)C2(Cl)C(CBr)CC1(Cl)C2(Cl)Cl` (stereo unspecified), the “caspase-3/7 activation” value is reported as -0.0784% [at 42.5 µM]. With `Cl/C=C/CCl` the “caspase-3/7 activation” value was -1.34%. For `OCC(Cl)CCl` (stereo unspecified), the “caspase-3/7 activation” value was -0.254%. With `CCC(C)C(C)(COC(N)=O)COC(N)=O` (stereo unspecified) the “caspase-3/7 activation” value was 2.22% [at 42.5 µM]. For `COC[C@@H](NC(C)=O)C(=O)NCc1ccccc1`, the “caspase-3/7 activation” value was 1.56% [at 42.5 µM]. With `BrCc1ccc(Br)cc1` the “caspase-3/7 activation” value was -1.45%. For `CN1C(=O)COc2c(C(=O)NC3CN4CCC3CC4)cc(Cl)cc21` (stereo unspecified), the “caspase-3/7 activation” value was 0.768% [at 42.5 µM]. In the case of `COC1=CC(=O)O[C@@H](/C=C/c2ccccc2)C1`, the “caspase-3/7 activation” value is reported as -4.33%. In the case of `O=C(Cl)c1ccccc1`, the “caspase-3/7 activation” value is reported as 0.388%. In the case of `CNC(=O)Oc1cc(C)c(N(C)C)c(C)c1`, the “caspase-3/7 activation” value is reported as -1.37%. In the case of `N[C@@H](Cc1ccc(Oc2cc(I)c(O)c(I)c2)c(I)c1)C(=O)O`, the “caspase-3/7 activation” value is reported as 0.225% [at 42.5 µM]. In the case of `C=C(Cl)CSC(=S)N(CC)CC`, the “caspase-3/7 activation” value is reported as 0.154%. In the case of `C=C1CC[C@@]2(O)[C@H]3Cc4ccc(O)c5c4[C@@]2(CCN3CC2CC2)[C@H]1O5`, the “caspase-3/7 activation” value is reported as -0.516% [at 42.5 µM]. For `NC1(c2ccccc2)CCCCC1`, the “caspase-3/7 activation” value was 0.182%. With `Cn1c(CCCC(=O)O)nc2cc(N(CCCl)CCCl)ccc21` the “caspase-3/7 activation” value was -0.812% [at 42.5 µM]. In the case of `CS(=O)(=O)Cl`, the “caspase-3/7 activation” value is reported as -0.114%.
